Assay outcomes as filed in PubChem BioAssay.
Pf growth 48h: Primary qHTS for delayed death inhibitors of the malarial parasite plastid, 48 hour incubation. P. falciparum luciferase growth in erythrocytes, 48 h. Potency, µM (highest dose often 28.7 µM), inactives show top-dose activity change, negative = inhibition, usual class: inhibitors. 310,000 compounds, 5.9% hits; further: potency means the concentration at half of the fitted maximal effect; on the % scale 0 is the no-effect control and ±100 the full control effect
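Luminescence readout; reporter = integrated firefly luciferase in P. falciparum. RBC culture at 2% hematocrit, 0.1% parasitemia final, 37 C/5% CO2; decreased signal taken as growth inhibition.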
SARS PLpro yeast: qHTS of Yeast-based Assay for SARS-CoV PLP; 330,000 compounds, 0.19% hits; AID 485353, 2010; Potency, µM (titrated, usually from 32.9 µM), inactives show top-dose activity, positive = growth rescue, usual class: activators; S. cerevisiae expressing SARS-CoV PLpro, growth rescue; calls by dose curve; further: potency means the concentration at half of the fitted maximal effect; 0% is about no effect; nearly all actives have a fitted effect of over 55% in size
Pf growth 96h: Primary qHTS for delayed death inhibitors of the malarial parasite plastid, 96 hour incubation; Potency, µM (top dose mostly 28.7 µM), for the others: top-dose activity change, negative = inhibition, usual class: inhibitors; P. falciparum luciferase reporter growth, 96 h; 320,000 compounds, 6.9% hits; further: potency means the concentration at half of the fitted maximal effect; on the % scale 0 is the no-effect control and ±100 the full control effect
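Two-generation exposure (96 h) targets delayed-death phenotype. Reporter parasites carrying integrated firefly luciferase, in red cells at 2% hematocrit and 0.05% parasitemia final, kept at 37 C, 5% CO2; luminescence loss indicates inhibition.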
Sm TGR block: qHTS Assay for the Inhibitors of Schistosoma Mansoni Peroxiredoxins; Schistosoma mansoni thioredoxin glutathione reductase (TGR), Q962Y6; purified TGR, DTNB reduction, TNB absorbance 405 nm; Potency, µM (doses to about 114 µM), for the others: at the top dose activity change, negative = inhibition, usual class: inhibitors; 360,000 compounds, 3% hits; AID 485364, 2010; further: potency means the concentration at half of the fitted maximal effect; on the % scale 0 is the no-effect control and ±100 the full control effect; nearly all actives have a fitted effect of over 60% in size
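First, TGR (20 nM dispensed) and NADPH were mixed with compound. Second, a 15 min room-temperature incubation followed. Third, further NADPH and then DTNB were added to start the reaction. Finally, TNB absorbance was monitored kinetically.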
HCV inhibitor: qHTS Assay for Inhibitors of Hepatitis C Virus (HCV); Huh7.5.1 HCVcc-Cre infection, luciferase reporter, 44 h; Potency, µM (top dose mostly 41.8 µM), for inactives: at the highest dose activity change, negative = inhibition, most hits filed as inhibitors; 340,000 compounds, 3.4% hits; further: potency means the concentration at half of the fitted maximal effect; on the % scale 0 is the no-effect control and ±100 the full control effect
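A cell-based infection assay in which seeded cells (1,000 per well) receive test compound after 4 h, are inoculated with HCVcc-Cre at approximately 0.5 moi, and are incubated 44 h before luminescence detection.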
HCMV antiviral: qHTS Assay for inhibitors of the human cytomegalovirus (HCMV); 410,000 compounds, 4.5% hits; HFF cells, HCMV-luciferase reporter, 72 h; stronger effect = lower value; activity change, negative = inhibition, % at 57.5 µM; AID 1259415, 2018; in the data active means activity change below about -60%; inconclusive means no clear call, values can overlap the other calls; inactive means above about -39%; further: on the % scale 0 is the no-effect control and ±100 the full control effect
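Steps: HFFs plated, 16 h 37C; compounds added; HCMV-luciferase added to MOI 1 PFU/cell; 72 h 37C; OneGlo reagent, 5 min room temperature; luminescence read, normalized to controls.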
* marks the source's active call; other numbers are inactive results; [ ] = remark or other dose. A selection: hits, their analogues and other compounds. The true share with any hit is near 15%. Unless noted, the call rests on the fitted dose curve; in most records, active means well fitted curve in the direction sought with a large enough effect; inconclusive means small, poorly fitted or top-dose-only effect, or another doubt; inactive means no such curve, though single readings can be large; an effect the other way counts as inactive or inconclusive.

What do the screens show for `O=c1[nH]c2cc3c(cc2cc1CN(Cc1cccnc1)Cc1nnnn1Cc1ccco1)OCCO3`?
SARS PLpro yeast: 0%; Pf growth 96h: inconclusive; Sm TGR block: 14µM*; HCV inhibitor: -4%; HCMV antiviral: 17

Results for CCOC(=O)C1=C(C)NC(C)=C(C(=O)OCC)C1C(=O)OCC(=O)NC(C)c1ccccc1 (centres undefined) ?
Pf growth 48h: inconclusive; SARS PLpro yeast: 3%; Pf growth 96h: 13µM*; Sm TGR block: 0%; HCV inhibitor: inconclusive; HCMV antiviral: -5

Results for O=C(CCn1cccc1)N1CCc2ccccc21 ?
Pf growth 48h: 16%; SARS PLpro yeast: -2%; Pf growth 96h: 87%; Sm TGR block: 25µM*; HCV inhibitor: 4%; HCMV antiviral: 5

What do the screens show for `CCN(CC)CCNC(=O)c1c(O)c2cccc3c2n(c1=O)CCC3`?
Pf growth 48h: 1.9µM*; SARS PLpro yeast: 2%; Sm TGR block: 0%; HCV inhibitor: inconclusive; HCMV antiviral: -29

What do the screens show for `Cc1ccc(-c2nn(CC(=O)NCc3ccccc3)c3c2cnc2ccc(F)cc23)cc1C`?
Sm TGR block: 0%; HCMV antiviral: 56

What do the screens show for `Cc1nc2nc(SCC(=O)NCc3ccccc3)nn2c(C)c1Cc1ccccc1`?
Sm TGR block: 17%; HCMV antiviral: -16

What do the screens show for `O=C(Cc1ccc(-n2c(=O)c3ccccc3n(Cc3ccccc3F)c2=O)cc1)NCC1CCCO1` (centres undefined)?
Pf growth 48h: -15%; SARS PLpro yeast: 7%; Pf growth 96h: 4.7µM*; Sm TGR block: 2%; HCV inhibitor: -7%; HCMV antiviral: -1

How did Cc1ccc(NS(=O)(=O)c2ccc3c(c2)CC(C)N3C(=O)C2CCC2)cc1Cl (centres undefined) do in these assays?
Sm TGR block: 0%; HCMV antiviral: -76*

What do the screens show for `COc1ccc(N(C)S(=O)(=O)c2cccc(C(=O)OC(C)C(=O)NC3CCCCC3C)c2)cc1` (centres undefined)?
Pf growth 48h: 12µM*; Pf growth 96h: 21%; Sm TGR block: -4%; HCV inhibitor: -17%; HCMV antiviral: -15

How did COc1ccc(NC(=O)CCS(=O)(=O)c2nc(-c3cccs3)cc(C(F)(F)F)n2)cc1 do in these assays?
Sm TGR block: 20µM*; HCMV antiviral: -101*

How did C=CC[C@H](CC(=O)NCCO)C(=O)N[C@@H](COC(=O)[C@@H](CC=C)CC(=O)OC(C)(C)C)Cc1c[nH]c2ccccc12 do in these assays?
SARS PLpro yeast: 6%; HCV inhibitor: 13%; HCMV antiviral: 22

Results for O=C(CN(CCc1ccccc1)C(=O)CNS(=O)(=O)c1ccccc1)NCc1ccco1 ?
Pf growth 48h: -2%; SARS PLpro yeast: 1%; Pf growth 96h: -12%; Sm TGR block: 0%; HCV inhibitor: 10%; HCMV antiviral: -17

Results for CCCCNC(=O)c1cnc2c(-c3ccc(OCC)c(OCC)c3)c(C)nn2c1-c1ccccc1 ?
Sm TGR block: 2%; HCMV antiviral: -1

Results for CCCc1nn2c(=O)cc(COC(=O)c3ccc(NC(=O)c4cccs4)cc3)nc2s1 ?
Sm TGR block: 2%; HCMV antiviral: -96*

Results for O=C(O)C1=NN(c2cc(Cl)c(S(=O)(=O)O)cc2Cl)C(=O)C1 ?
HCV inhibitor: 19%; HCMV antiviral: -25

How did CC1CN(C(=O)Cn2cc(S(=O)(=O)CC(=O)N(C)c3ccccc3)c3ccccc32)CC(C)O1 (centres undefined) do in these assays?
Pf growth 48h: -12%; SARS PLpro yeast: -2%; Pf growth 96h: 13µM*; Sm TGR block: -5%; HCV inhibitor: 6%; HCMV antiviral: 9

Results for CC(C)NC(=O)c1ccc2c(c1)N(Cc1ccccc1)C(=O)C(C)(C)O2 ?
Pf growth 48h: inconclusive; SARS PLpro yeast: -6%; Pf growth 96h: 146%; Sm TGR block: -13%; HCV inhibitor: -28%; HCMV antiviral: -19

Results for COc1cccc(CNC(=O)C2Cc3cc(S(=O)(=O)N4CCCCCC4)ccc3N2C(C)=O)c1 (centres undefined) ?
Sm TGR block: -1%; HCMV antiviral: 21

What do the screens show for `Cc1ccc(CNS(=O)(=O)c2c(C(=O)N3CCC(C)CC3)c(C)n(C)c2C)cc1`?
Sm TGR block: 1%; HCMV antiviral: -26

What do the screens show for `CCCNc1nc2nc3ccccn3c(=O)c2cc1C(=O)NCCN1CCOCC1`?
Pf growth 48h: 15µM*; SARS PLpro yeast: 1%; Pf growth 96h: 11%; Sm TGR block: 0%; HCV inhibitor: -10%; HCMV antiviral: -11

What do the screens show for `CCCc1cc(=O)oc2c(CN3CCN(C)CC3)c(O)ccc12`?
Pf growth 48h: 1%; SARS PLpro yeast: 2%; Pf growth 96h: -2%; Sm TGR block: 1%; HCV inhibitor: 3%; HCMV antiviral: -7

How did CN(C(=O)CCCOc1ccc2[nH]c(=O)ccc2c1)C1CCCCC1 do in these assays?
Pf growth 48h: inconclusive; Pf growth 96h: 0.6µM*

Results for Cc1cc(=O)oc2c(C(=O)/C=C/c3ccccc3)c(O)ccc12 ?
Pf growth 48h: 5.9µM*; SARS PLpro yeast: -5%; Sm TGR block: -22%; HCV inhibitor: -8%; HCMV antiviral: -30

Results for CCN1C(=O)c2cccc3cccc1c23 ?
Pf growth 48h: 10%; SARS PLpro yeast: -3%; Pf growth 96h: 10%; Sm TGR block: 11µM*; HCV inhibitor: inconclusive; HCMV antiviral: 69

How did CCOc1cc(S(=O)(=O)N2CC=C(c3ccc(F)cc3)CC2)c(OCC)cc1-n1cnnn1 do in these assays?
Pf growth 48h: 7.4µM*; SARS PLpro yeast: -4%; Pf growth 96h: inconclusive; Sm TGR block: -22%; HCV inhibitor: -16%; HCMV antiviral: 3
